Tb PFK inh-1 – T. brucei PFK enzyme inhibition; Potency, µM (titrated, usually from 57.5 µM), without a hit: at the highest dose activity, negative = inhibition, usual class: inhibitors; O15648; T. brucei PFK, ADP-Glo luminescence; 0.17% of 330,000 active;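 further: 0% = uninhibited 1x PFK enzyme wells and -100% = no-enzyme wells; nearly all actives have a fitted effect of over 60% in size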
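In TEA buffer at pH 8.0 with 5 mM MgCl2, enzyme (1.25 nM) converted F6P (0.5 mM) and ATP (0.1 mM) for 45 min at room temperature. ADP product was read by luciferase luminescence.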
Pin1 inh – human Pin1 inhibition; Q13526; Pin1 FP peptide displacement, HiFluor488, 10 min; Potency, µM (titrated, usually from 115 µM), inactives show top-dose activity, negative = inhibition, usual class: inhibitors; 0.009% of 390,000 active; AID 504891; active means well fitted inhibition curve with a large enough effect in the polarisation, with a control signal flat, not every such curve was filed as active; inconclusive means small, poorly fitted or top-dose-only effect, or effect the other way, or a change in a side signal; inactive means no such curve, though single readings can be large or run the other way; the % refers to the polarisation; further: on the % scale 0 is the no-effect control and ±100 the full control effect
Target sequence (Q13526 whole entry, looked up): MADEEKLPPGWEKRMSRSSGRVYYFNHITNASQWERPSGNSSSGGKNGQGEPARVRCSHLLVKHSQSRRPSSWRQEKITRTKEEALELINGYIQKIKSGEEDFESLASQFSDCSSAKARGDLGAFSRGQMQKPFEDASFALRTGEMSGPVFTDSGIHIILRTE
VDR inhibitor – blocks the human vitamin D receptor. AID 504847. Potency, µM, for the others: max response, negative = inhibition, most hits filed as inhibitors. VDR-SRC2-3 peptide fluorescence polarization, 2 h. 0.93% of 400,000 active. P11473; further: on the % scale 0 is the no-effect control and ±100 the full control effect
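Compounds are added to VDR with labelled SRC2-3 coactivator peptide and held 2 h at room temperature. Inhibition of the VDR–peptide interaction is then read as a change in fluorescence polarization.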
Tb PGK inh – inhibitors of T. brucei phosphoglycerate kinase; P07378; PGK/GAPDH coupled, Kinase-Glo luminescence, 60 min; Potency, µM (series often up to 57.5 µM), without a hit: at the highest dose activity change, negative = inhibition, most hits filed as inhibitors; 0.043% of 380,000 active; AID 602233; further: on the % scale 0 is the no-effect control and ±100 the full control effect; nearly all actives have a fitted effect of over 60% in size
Target sequence (P07378 whole entry, looked up): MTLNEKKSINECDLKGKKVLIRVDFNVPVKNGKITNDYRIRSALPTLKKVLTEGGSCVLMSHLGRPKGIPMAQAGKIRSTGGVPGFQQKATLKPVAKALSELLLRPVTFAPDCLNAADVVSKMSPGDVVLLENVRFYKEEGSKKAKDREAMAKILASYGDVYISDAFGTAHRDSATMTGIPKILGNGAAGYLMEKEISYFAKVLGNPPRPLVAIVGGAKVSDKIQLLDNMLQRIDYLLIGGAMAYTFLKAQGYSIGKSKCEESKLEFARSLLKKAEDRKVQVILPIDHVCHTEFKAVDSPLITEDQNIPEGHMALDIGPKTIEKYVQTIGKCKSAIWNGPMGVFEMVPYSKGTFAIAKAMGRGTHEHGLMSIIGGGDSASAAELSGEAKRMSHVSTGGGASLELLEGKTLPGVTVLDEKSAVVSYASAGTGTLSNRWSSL
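Luminescent ATP detection (Kinase-Glo Plus) follows a 60-minute room-temperature incubation, with wells lacking PGK as controls. Buffer: 100 mM TEA (pH 7.6), 5 mM MgCl2, 0.01% Tween-20. Coupling enzyme GAPDH (100 nM final) supplies unstable 1,3-BPG in-well.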
GLS inhibitor – blocks human kidney-isoform glutaminase activity; GLS enzymatic activity, qHTS titration; O94925; AID 624170; Potency, µM (highest dose often 45.5 µM), for inactives: at the top dose activity change, negative = inhibition, usual class: inhibitors; 0.21% of 410,000 active; further: on the % scale 0 is the no-effect control and ±100 the full control effect
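Two-point fluorescence kinetic (t0, 30 min RT) for hKGA; glutamate detected via glutamate oxidase–HRP–Amplex Red. Substrate: 1 mM L-glutamine solution; buffer 45 mM KH2PO4, pH 8.2.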
TbPFK ATP – Tb phosphofructokinase inhibition, orthogonal luminescence. shares compounds with Tb PFK inh-1. Tb PFK enzyme, ATP depletion, Kinase-Glo Plus luminescence. Potency, µM (titrated, usually from 57.5 µM), without a hit: top-dose inhibition. 47% of 1,100 active. AID 504636; calls by dose curve; further: nearly all actives have a fitted effect of over 60% in size
Tb PFK inh-2 – validation of T. brucei phosphofructokinase inhibitors. 41% of 1,100 active. AID 504637. shares compounds with Tb PFK inh-1. purified T. brucei PFK, ADP-Glo luminescence, 45 min. Potency, µM (series often up to 57.5 µM), without a hit: at the top dose activity change, negative = inhibition, actives largely listed as inhibitors;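 further: plate controls were full PFK enzyme control for no effect and no enzyme control for full effect; nearly all actives have a fitted effect of over 60% in size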
An asterisk follows results filed as active; i = inactive; u = inconclusive; x = not tested or not shown; ! = a repeat was not active; [ ] = remark or other dose. Sampled rows, rich in hits. Any-hit rate of the full collection: about 1.1%. Unless noted, the call rests on the fitted dose curve; in most records, active means well fitted curve in the direction sought with a large enough effect; inconclusive means small, poorly fitted or top-dose-only effect, or another doubt; inactive means no such curve, though single readings can be large; an effect the other way counts as inactive or inconclusive. Potency means the concentration at half of the fitted maximal effect.

SMILES	Tb PFK inh-1	Pin1 inh	VDR inhibitor	Tb PGK inh	GLS inhibitor	TbPFK ATP	Tb PFK inh-2
c1cncc(CNCCc2ccc3c(c2)OCO3)c1	-2%	3%	-18%	10%	-1%	x	x
NC(=S)N=Nc1ccc(NN=C(N)N)cc1	u	-6%	18µM*	-7%	45%	6.7µM*	13µM*
CCC(N)CCc1c[nH]c2ccccc12 (stereo not given)	x	x	x	x	52%[99.4 µM]	x	x
C=C(C)C(=O)Nc1ccc2c(c1)OCCOCCOCCO2	11µM*	x	0%	u	5%	0.54µM*	0.67µM*
Cc1ccc(C(=O)OCC(=O)c2ccc(CC(=O)N3CCOCC3)s2)c(C)c1	u	u	-8%	-18%	42%	u	u
CCOC(=O)c1cc(C)n(CCc2cnc[nH]2)c1C	4%	-1%	-11%	-5%	11%	x	x
O=C(CN1C(=O)/C(=C2\SC(=S)N(CCS(=O)(=O)O)C2=O)c2ccccc21)Nc1cccc(Br)c1	27µM*	x	u	u	14%	4.3µM*	7.6µM*
Cc1ccc(O)c(NC2=C(Cl)C(=O)N(Cc3ccccc3)C2=O)c1	24µM*	0%	u	2%	25%	11µM*	19µM*
CCOC(=O)c1ccc(N2C(=O)c3n[nH]c(-c4cccs4)c3C2c2ccc(Cl)cc2Cl)cc1 (stereo not given)	x	u	-12%	-5%	6%	x	x
CCOc1ccc(-c2cc(C(=O)N3CCN(S(=O)(=O)c4cc(Cl)ccc4OC)CC3)[nH]n2)cc1	x	64%	8%	-5%	3%	x	x
CC(C)N(C(=O)CSc1nnc(CNc2ccc(F)cc2)o1)C(C)C	17µM*	u	-5%	6%	12%	u	u
COc1cc(C(=O)NCCSc2c(-c3ccccc3)[nH]c3ccccc23)cc(OC)c1OC	x	36%	5%	-3%	1%	x	x
CC1CC[C@@]2(OC1)O[C@@H]1[C@@H](O)[C@H]3C4CC[C@H]5C[C@@H](O[C@@H]6O[C@H](CO)[C@H](O[C@@H]7O[C@H](CO)[C@@H](O)[C@H](O[C@@H]8OC[C@@H](O)[C@H](O)[C@H]8O)[C@H]7O[C@@H]7O[C@H](CO)[C@@H](O)[C@H](O[C@@H]8O[C@H](CO)[C@@H](O)[C@H](O)[C@H]8O)[C@H]7O)[C@H](O)[C@H]6O)[C@H](O)C[C@]5(C)C4CC[C@]3(C)[C@H]1[C@@H]2C (stereo not given in full)	x	x	-10%	x	x	x	x
COC(=O)C1=C(c2ccc(OC(F)(F)F)cc2)C[C@@H]2CC[C@H]1N2C(=O)NC1CCCCC1	-3%	u	10%	5%	5%	x	x
Cc1oc(=O)c(NC(=O)c2ccc(Cl)cc2)cc1C(=O)c1ccccc1	17µM*	2%	25µM*	4%	9%	5%	-8%
CCc1nnc(NC(=O)C(=O)NCCOC(=O)c2ccccc2Cl)s1	u	0%	-1%	4%	28%	-29%	u
CC(=O)CC(c1ccccc1)c1c(O)c2ccc(O)cc2oc1=O (stereo not given)	x	x	6%	x	x	x	x
O=C(NCc1cccnc1)C(=O)NCC1OCCN1S(=O)(=O)c1ccc(F)cc1 (stereo not given)	u	u	-13%	8%	-3%	u	-30%
CC1(C)C(O)CC(=O)[C@]2(C)C1CC(=O)[C@]1(C)C2CC[C@@]2(C)C(c3ccoc3)OC(=O)C3O[C@@]321 (stereo not given in full)	x	x	-1%	x	x	x	x
COc1ccc(CCNC(=O)c2cc3c(=O)n4cccc(C)c4nc3n(Cc3ccco3)c2=N)cc1OC	u	u	-14%	-7%	-3%	-2%	1%
CC/C=C\C/C=C\C/C=C\C/C=C\C/C=C\CCCC(=O)NCCO	x	x	-5%	x	x	x	x
Clc1ccc(CN2C3=NCCN3c3ccccc32)cc1	24µM*	2%	1%	2%	5%	21µM*	27µM*
C=CCN1CCc2cccc3c2[C@H]1Cc1ccc(O)c(O)c1-3	u	-5%	10µM*!	-6%	u	6µM*	6µM*
Cc1ccc(C(=O)NC2CCN(S(=O)(=O)c3ccc(C)cc3)CC2)cc1	-3%	2%	u	-5%	-3%	x	x
CCN(C1CCCCC1)S(=O)(=O)c1ccc(S(=O)(=O)N(CC(=O)Nc2ccccc2)C2CC2)cc1	-1%	20%	6%	-5%	-5%	x	x
SMILES	Tb PFK inh-1	Pin1 inh	VDR inhibitor	Tb PGK inh	GLS inhibitor	TbPFK ATP	Tb PFK inh-2
CCCN(CCC)c1c([N+](=O)[O-])cc(C(F)(F)F)cc1[N+](=O)[O-]	x	x	11%	x	x	x	x
COC(=O)C(O)(c1ccc(NC(=S)NC(=O)c2ccc(Cl)cc2Cl)cc1)C(F)(F)F (stereo not given)	0%	-1%	10%	i	8%	x	x
CN1CCc2cccc3c2C1Cc1ccc(O)c(O)c1-3 (stereo not given)	4.3µM*	0%	10µM*!	-10%	58%	19µM*	17µM*
COc1cc2c(cc1OC)CN(C(=O)COc1ccccc1[N+](=O)[O-])CC2	u	0%	-11%	10%	-8%	2%	-15%
C[C@@H]1[C@H](O)[C@@H](C)C=CC=CCCC=CC=CC=CC=C[C@H](O[C@H]2O[C@@H](C)[C@H](O)[C@@H](N)[C@@H]2O)CC2O[C@](O)(C[C@@H](O)[C@H](O)CC[C@@H](O)C[C@@H](O)C[C@@H](O)CC(=O)O[C@H]1C)C[C@H](O)[C@H]2C(=O)O	x	x	x	x	46%	x	x
O=C(Cc1ccc(Cl)c(Cl)c1)Nc1cccc2ncccc12	11µM*	7%	-10%	i	-9%	11µM*	11µM*
c1ccc(OCCN2C3=NCCN3c3ccccc32)cc1	21µM*	0%	5%	-3%	-4%	24µM*	u
CN(CCc1ccc(Cl)c(Cl)c1)[C@@H]1CCCC[C@@H]1N1CCCC1	x	x	-2%	x	x	x	x
Cc1cc(C(=O)NNC(=O)Cc2ccc(Cl)c(Cl)c2)c(C)o1	27µM*	-4%	u	-1%	-4%	12µM*	30µM*
COc1cc(CC(=O)Nc2nc(-c3ccccc3)c(C(C)=O)s2)cc(OC)c1OC	u	2%	14%	i	-2%	u	u
O=P(NS(=O)(=O)c1ccccc1)(Oc1ccccc1)Oc1ccccc1	0%	-14%	-3%	-3%	41%	x	x
Cc1ccccc1-c1cncnc1NCCc1cnc[nH]1	x	x	-11%	x	x	x	x
O=C1NC(=O)N(c2ccccc2)C(=O)/C1=C/c1ccc(Sc2ccccc2)o1	19%	25%	u	-6%	17%	x	x
N#CCCn1cc(C(=O)Nc2ccc([N+](=O)[O-])cc2)c(-c2ccc3c(c2)OCCO3)n1	0%	8%	u	0%	-2%	x	x
Nc1n[nH]c(=S)n1/N=C1/C(=O)Nc2ccccc21	u	u	u	-1%	-25%	3µM*	9.5µM*
c1ccc(CCNCc2cccnc2)cc1	1%	2%	3%	-4%	1%	x	x
O=C1NC(=O)N(c2ccccc2)C(=O)/C1=C\c1ccc2c3c(cccc13)CC2	3%	x	x	x	x	x	x
O=C1NC(=S)NC(=O)C1Cc1ccccc1	x	-6%	u	-6%	3%	x	x
CN(C)S(=O)(=O)c1ccc(NC(=O)C2COc3ccccc3O2)cc1 (stereo not given)	19µM*	1%	-10%	2%	2%	12µM*	27µM*
COc1ccc(CN2C(=O)NC(=O)/C(=C\c3ccco3)C2=O)cc1	0%	8%	54%	u	-5%	x	x

Screens (PubChem BioAssay)
